We go through 25 compounds from PubChem BioAssay (NCATS).

Inconclusive results are not listed. Where a call stands in place of a potency, no number is given. Activity calls are given as the source filed them. Unless noted, calls follow the shape of the dose curve; as a rule, active = well fitted curve in the direction sought with a large enough effect; inconclusive = small, poorly fitted or top-dose-only effect, or another doubt; inactive = no such curve, though single readings can be large; an effect the other way counts as inactive or inconclusive.
Potency is read from the fitted curve at half-maximal effect.

For one assay, the target named is Calcium and integrin-binding protein 1 (Homo sapiens) (UniProt Q99828). The assay is described as follows: Primary qHTS for Identification of Calcium Integrin Binding Protein 1 (CIB1) Competitor (AID 1508620). The note with it: CIB1-GST / FITC-alphaIIb peptide fluorescence polarization; series mostly up to 114 µM. The method, boiled down: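 Fluorescence polarization competition: GST-tagged CIB1 (1 uM final) preincubated with compound 15 min at room temperature, then FITC-labelled alphaIIb peptide (100 nM final) added. After 15 min at room temperature, polarization read at Ex 480/Em 540.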
Calcium and integrin-binding protein 1 (Homo sapiens), sequence (Q99828 whole entry, looked up): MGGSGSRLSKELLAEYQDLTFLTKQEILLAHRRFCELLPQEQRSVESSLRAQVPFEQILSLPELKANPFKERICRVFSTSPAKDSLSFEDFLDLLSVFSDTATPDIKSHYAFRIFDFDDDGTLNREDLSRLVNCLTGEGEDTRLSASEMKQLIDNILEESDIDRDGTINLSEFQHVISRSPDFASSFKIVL
A general note: In qHTS, concentration-response curves come from the screen itself.
For the compound `CCNC(=O)C#Cc1ccc2c(C(=Nc3ccc(CN(C)C)cc3)c3ccccc3)c(O)[nH]c2c1`, the Potency entry is “inactive”.
The same measure, in the same setting: the same measure for `C[C@H]1CC[C@@]2(OC1)O[C@H]1CC3[C@@H]4CC[C@@H]5C[C@@H](O[C@@H]6O[C@H](CO)[C@@H](O[C@@H]7O[C@H](CO[C@@H]8OC[C@@H](O)[C@H](O)[C@H]8O)[C@@H](O[C@@H]8O[C@H](CO)[C@H](O)[C@H](O)[C@H]8O)[C@H](O)[C@H]7O)[C@H](O)[C@H]6O)CC[C@]5(C)C4CC[C@]3(C)[C@H]1[C@@H]2C` (stereo partly specified): “inactive”.
Still for that read-out and setting: the same measure for `CCc1c(Cl)c(O)c(Cl)c(O)c1C(=O)O[C@H]1[C@H](O)[C@H](OC)[C@H](OC/C2=C\C=C\C[C@H](O)/C(C)=C\[C@H](CC)[C@@H](O[C@@H]3OC(C)(C)[C@@H](OC(=O)C(C)C)[C@H](O)[C@@H]3O)/C(C)=C/C(C)=C/C[C@@H]([C@@H](C)O)OC2=O)O[C@@H]1C`: “inactive”; for `CC1=CC2/C=C(\C)CCC3OC(C)(C)OC3CCC(=O)C23C(=O)NC(CC(C)C)C3C1C` (stereo unspecified): “inactive”; for `CCC(C)/C=C(C)/C=C/C1=CC2=C(Cl)C(=O)C(C)(OC(C)=O)C(=O)C2(O)C(OC)O1` (stereo unspecified): “inactive”.
Same read-out and setting: the same measure for `CC(=O)OC1[C@H]2[C@@H](C[C@@H](C)[C@@H]3C=CC(=O)[C@@]13C)OC(=O)[C@@H]2C` (stereo partly specified): “inactive”; for `C[C@@H]1CC[C@]2(C(=O)O)CC[C@]3(C)C(=CCC4[C@@]5(C)CC[C@H](O)[C@](C)(C(=O)O)C5CC[C@]43C)C2[C@]1(C)O` (stereo partly specified): “inactive”.
As for `CN[C@H]1CC[C@@H](c2ccc(Cl)c(Cl)c2)c2ccccc21`, the Potency result is “inactive”.
Same read-out and setting: the same measure for `Cn1c(=O)c(F)c(Nc2ccc(I)cc2F)c2c(=O)n(CC(O)CO)cnc21` (stereo unspecified): “inactive”; for `CC(C)c1cc(-c2ccc(F)c3ccccc23)nc(N)n1`: “inactive”.
The same measure, in the same setting: the same measure for `O=C(O)CSc1cc(NS(=O)(=O)c2ccc(Br)cc2)c2ccccc2c1O`: 44.7 µM (active); for `COC1=CC(=O)C[C@@H](C)[C@@]12Oc1c(Cl)c(OC)cc(OC)c1C2=O`: “inactive”; for `O=C([C@@H](Cc1cccc(C(F)(F)F)c1)NS(=O)(=O)c1cc(F)c2c(c1)CCNC2)N1CCCC1`: “inactive”.
Still for that read-out and setting: the same measure for `C[C@@H](Nc1ncnc2[nH]c(-c3ccc(O)cc3)cc12)c1ccccc1`: “inactive”; for `CN(c1ccc(NC(=O)Nc2ccccc2)cc1)S(=O)(=O)c1cnn(-c2ccc(F)cc2)c1`: “inactive”; for `C[C@]12CC[C@@H]3c4ccc(O)c(O)c4CC[C@H]3[C@@H]1CCC2=O`: “inactive”.
Take `C=C1C(=O)OC2C1CCC1(C)C(O)CCC(=C)C21` (stereo unspecified): the Potency result is “inactive”.
On the same count and under the same terms, the same measure for `Cc1cc(-c2cnc(N)c3c(-c4ccc5scnc5c4)csc23)n(C)n1`: “inactive”; for `Cc1[nH]c2ccccc2c1CCNCc1ccc(/C=C/C(=O)NO)cc1`: “inactive”; for `CC(C)C[C@H](C(=O)O)c1cc(-c2ccc(C(F)(F)F)cc2)cc(-c2ccc(C(F)(F)F)cc2)c1`: “inactive”.
For `COc1ccccc1C(=O)Nc1cccc(NC(=O)c2cccc(C)c2)c1`, the Potency result is “inactive”.
Still for that read-out and setting: the same measure for `COc1ccc(S(=O)(=O)n2cnc3cc(C)c(C)cc32)cc1`: “inactive”; for `CC1(CO)CC(O)[C@]2(C(=O)O)CCC34CC3(C=CC3[C@]5(C)C(CC[C@]34C)C(C)(CO)[C@@H](O)[C@H](O)[C@@H]5O)C2C1` (stereo partly specified): “inactive”.

In a further assay the target is Cytochrome P450 2D6 (Homo sapiens) (UniProt P10635). As to the kind of experiment: Cytochrome P450 family 2 subfamily D member 6 (CYP2D6) small molecule antagonists: luciferase biochemical (cell-free) qHTS assay (AID 1645840; active = well fitted curve in the direction sought with a large enough effect in the repeat runs; an effect the other way counts as inactive or inconclusive; also: nearly all actives have a fitted effect of over 55% in size). The settings on record: P450-Glo CYP2D6 enzyme, luciferin luminescence, 1 h; series mostly up to 57.4 µM. The gist of the method: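 P450-Glo CYP2D6 system: proluciferin substrate converted by enzyme to luciferin, read by luminescence proportional to activity. Enzyme-substrate mix with compound 10 min at room temperature, then NADPH regeneration 1 h before detection reagent.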
Cytochrome P450 2D6 (Homo sapiens), sequence (P10635 whole entry, looked up): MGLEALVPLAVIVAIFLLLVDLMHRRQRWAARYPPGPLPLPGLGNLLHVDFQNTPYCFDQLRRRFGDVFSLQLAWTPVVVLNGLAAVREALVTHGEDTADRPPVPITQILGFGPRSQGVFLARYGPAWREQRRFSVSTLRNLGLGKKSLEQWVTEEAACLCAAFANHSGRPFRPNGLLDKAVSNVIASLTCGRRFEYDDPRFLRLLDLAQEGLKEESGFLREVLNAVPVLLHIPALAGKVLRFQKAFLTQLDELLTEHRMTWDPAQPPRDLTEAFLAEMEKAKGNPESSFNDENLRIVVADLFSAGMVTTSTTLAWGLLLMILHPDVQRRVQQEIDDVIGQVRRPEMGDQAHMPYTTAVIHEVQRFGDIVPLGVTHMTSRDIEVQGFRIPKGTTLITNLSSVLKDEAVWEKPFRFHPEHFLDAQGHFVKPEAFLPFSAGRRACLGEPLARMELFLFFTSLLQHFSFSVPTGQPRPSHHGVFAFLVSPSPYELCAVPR
Consider `COc1nc2ccc(Br)cc2cc1[C@@H](c1ccccc1)[C@@](O)(CCN(C)C)c1cccc2ccccc12`, for which the Potency is 7.56 µM (active).
The same measure, in the same setting: the same measure for `CN[C@H]1CC[C@@H](c2ccc(Cl)c(Cl)c2)c2ccccc21`: 2.19 µM (active); for `N#Cc1ccc(Nc2nc(-c3ccc(O)cc3O)cs2)cc1C(F)(F)F`: 5.35 µM (active).
